# Results filed as inconclusive are left out. Active and inactive are the calls of the source. How the source made its calls, unless noted: active means hit-call score of the fitted dose curve at least 0.9, where 1 is the maximum; inconclusive means response in the unintended direction; inactive means score below 0.9.
# Columns and labels:
# [1] = target: Cellular tumor antigen p53 (Homo sapiens) (UniProt P04637); test: TOX21_p53_BLA_p2_ratio: Tox21 HCT-116 p53 Agonism Beta-lactamase Assay, Ratio, Phase 2 (AID 2283592)
# Summary of the method: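 In this cell-based reporter format, HCT116 cells were dosed with chemicals delivered from DMSO by 217-fold dilution and incubated 16 h at 37C. Emission at 460 and 530 nm after 2 h CCF4-AM loading provided the ratio, fitted upward versus DMSO.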
# [2] = target: Cellular tumor antigen p53 (Homo sapiens) (UniProt P04637); test: TOX21_p53_BLA_p3_ratio: Tox21 HCT-116 p53 Agonism Beta-lactamase Assay, Ratio, Phase 3 (AID 2283596)
# Summary of the method: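 HCT116 p53-bla cells (4000/well) given compound in DMSO (217-fold dilution) after 5 h, incubated 16 h at 37C. CCF4-AM substrate 2 h at room temperature; 460/530 nm emission ratio, gain fitted against DMSO.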
# [3] = target: Cellular tumor antigen p53 (Homo sapiens) (UniProt P04637); test: TOX21_p53_BLA_p4_ratio: Tox21 HCT-116 p53 Agonism Beta-lactamase Assay, Ratio, Phase 4 (AID 2283601)
# Summary of the method: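 HCT116 cells carrying an inducible beta-lactamase reporter were plated at 4000 cells/well, rested 5 h, then exposed to compounds in DMSO (217-fold dilution) for 16 h at 37C. CCF4-AM substrate was loaded 2 h at room temperature; 460/530 nm emission ratio scored gain-of-signal versus DMSO.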
# [4] = TOX21_p53_BLA_p5_viability: Viability Assessment in the Tox21 HCT-116 p53 Agonism Beta-lactamase Assay, Phase 5 (AID 2283600)
# Summary of the method: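 Compounds, pinned from DMSO at 217-fold dilution, were left on the cells for 16 h. The viability endpoint was ATP content measured by CellTiter-Glo luminescence, where falling signal reflects cytotoxicity.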
# [5] = target: Cellular tumor antigen p53 (Homo sapiens) (UniProt P04637); test: TOX21_p53_BLA_p5_ratio: Tox21 HCT-116 p53 Agonism Beta-lactamase Assay, Ratio, Phase 5 (AID 2283599)
# Summary of the method: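 HCT-116 cells carrying a p53-inducible beta-lactamase reporter were seeded at 4000 cells/well and dosed after 5 h with compound in DMSO (217-fold dilution). After 16 h at 37C, CCF4-AM substrate was added for 2 h, and the 460/530 nm emission ratio was scored as gain-of-signal versus DMSO.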
# [6] = target: PGR (gene 5241) (UniProt P06401); test: TOX21_PR_BLA_Followup_Agonist_ratio: Tox21 HEK293 Progesterone Receptor (PR) Agonism Beta-lactamase Follow-Up Assay, Ratio (AID 2283933)
# Summary of the method: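 PR-UAS-bla HEK293T cells in medium with 2% charcoal-stripped FBS were dosed after 6 h plating and incubated 16 h at 37C. LiveBLAzer FRET substrate was added for 2 h at room temperature. Cleaved/uncleaved substrate ratio fitted against DMSO; CellTiter-Glo viability run in the same wells.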
# [7] = target: PGR (gene 5241) (UniProt P06401); test: TOX21_PR_BLA_Followup_Antagonist_ratio: Tox21 HEK293 Progesterone Receptor (PR) Antagonism Beta-lactamase Follow-Up Assay, Ratio (AID 2283934)
# Summary of the method: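 PR-UAS-bla HEK293T cells, 3,000/well in 2% charcoal-stripped FBS, given compound plus 1nM R5020 agonist for 16 hr at 37C. Beta-lactamase FRET substrate 2 hours, ratio cleaved/uncleaved fluorescence; viability by CellTiter-Glo in same wells.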
# [8] = target: PGR (gene 5241) (UniProt P06401); test: TOX21_PR_LUC_Followup_Agonist: Tox21 HEK293 Progesterone Receptor (PR) Agonism Luciferase Follow-Up Assay (AID 2283937; active means hit-call score of the fitted dose curve at least 0.9, where 1 is the maximum; inactive means score below 0.9)
# Summary of the method: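 HEK293-PR-A-luc cells, conditioned 5 days in 10% charcoal-stripped FBS medium, seeded 3,000/well for 5 h, then compound-treated 16 h at 37C. ONE-Glo luminescence read after 30 min at room temperature; gain of signal versus DMSO.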
# [9] = target: PGR (gene 5241) (UniProt P06401); test: TOX21_PR_LUC_Followup_Antagonist: Tox21 HEK293 Progesterone Receptor (PR) Antagonism Luciferase Follow-Up Assay (AID 2283938);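 further: curve fitted upward as signal gain over DMSO baseline despite antagonist label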
# Summary of the method: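 Luminescence from ONE-Glo reagent, measured after 30 min at room temperature, served as readout. Cells (HEK293 carrying PR-A-luc) had been treated 16 h at 37C with DMSO-dissolved compounds. Activity was fitted against DMSO controls.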
# [10] = TOX21_p53_BLA_p4_viability: Viability Assessment in the Tox21 HCT-116 p53 Agonism Beta-lactamase Assay, Phase 4 (AID 2283597);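 further: hits lower the luminescence signal meaning cytotoxicity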
# Summary of the method: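 We seeded HCT116 p53 reporter cells at 4000/well and waited 5 h. We then added compounds in DMSO at a 217-fold dilution and incubated for 16 h. Viability was read as CellTiter-Glo luminescence after 30 min at RT.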
# Sequence of Cellular tumor antigen p53 (Homo sapiens) (P04637 whole entry, looked up): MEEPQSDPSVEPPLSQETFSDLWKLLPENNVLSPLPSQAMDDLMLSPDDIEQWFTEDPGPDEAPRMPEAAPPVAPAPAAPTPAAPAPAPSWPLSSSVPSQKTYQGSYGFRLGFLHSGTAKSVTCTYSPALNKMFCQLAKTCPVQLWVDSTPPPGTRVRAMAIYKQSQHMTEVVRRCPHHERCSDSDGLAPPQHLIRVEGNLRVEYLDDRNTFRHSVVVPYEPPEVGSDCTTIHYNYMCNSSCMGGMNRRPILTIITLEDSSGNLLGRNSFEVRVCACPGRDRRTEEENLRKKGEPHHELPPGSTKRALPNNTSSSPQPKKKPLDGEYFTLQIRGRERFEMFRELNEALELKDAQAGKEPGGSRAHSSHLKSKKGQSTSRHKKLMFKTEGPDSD
# Sequence of PGR (gene 5241) (P06401 whole entry, looked up): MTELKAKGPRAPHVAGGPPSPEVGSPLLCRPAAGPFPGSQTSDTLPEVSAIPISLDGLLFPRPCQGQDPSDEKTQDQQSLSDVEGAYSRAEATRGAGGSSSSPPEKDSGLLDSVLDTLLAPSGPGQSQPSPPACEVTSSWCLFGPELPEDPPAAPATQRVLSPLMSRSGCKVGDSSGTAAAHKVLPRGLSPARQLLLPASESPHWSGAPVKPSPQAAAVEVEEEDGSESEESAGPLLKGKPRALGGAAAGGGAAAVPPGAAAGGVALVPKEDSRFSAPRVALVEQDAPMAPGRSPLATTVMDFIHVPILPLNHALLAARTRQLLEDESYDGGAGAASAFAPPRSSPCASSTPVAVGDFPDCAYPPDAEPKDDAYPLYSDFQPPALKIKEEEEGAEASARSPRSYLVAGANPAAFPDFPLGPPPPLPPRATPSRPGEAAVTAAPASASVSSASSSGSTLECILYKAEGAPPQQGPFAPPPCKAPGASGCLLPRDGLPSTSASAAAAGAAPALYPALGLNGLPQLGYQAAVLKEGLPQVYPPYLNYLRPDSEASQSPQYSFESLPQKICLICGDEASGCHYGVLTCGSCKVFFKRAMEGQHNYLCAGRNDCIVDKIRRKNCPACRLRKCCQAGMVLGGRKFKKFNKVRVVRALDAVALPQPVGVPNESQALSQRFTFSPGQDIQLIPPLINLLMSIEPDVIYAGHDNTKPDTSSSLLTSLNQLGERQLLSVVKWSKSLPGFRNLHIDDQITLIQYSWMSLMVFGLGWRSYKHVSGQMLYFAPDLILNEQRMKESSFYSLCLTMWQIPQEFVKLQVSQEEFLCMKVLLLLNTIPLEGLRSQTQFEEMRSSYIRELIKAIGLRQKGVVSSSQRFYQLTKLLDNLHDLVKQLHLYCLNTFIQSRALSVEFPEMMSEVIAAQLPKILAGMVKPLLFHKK
compound,measurement,setting,value
Brc1ccc(-c2ccccc2)cc1,outcome,[1],inactive
same,outcome,[2],inactive
same,outcome,[3],inactive
CC(CN(C)C)CN1c2ccccc2CCc2ccccc21 (stereo not drawn),outcome,[1],inactive
same,outcome,[2],inactive
same,outcome,[4],inactive
same,outcome,[3],inactive
C=Cc1ccccn1,outcome,[1],inactive
same,outcome,[2],inactive
same,outcome,[3],inactive
O=C(CO)[C@@H](O)[C@H](O)[C@@H](O)CO,outcome,[1],inactive
same,outcome,[2],inactive
same,outcome,[4],inactive
[O]=[Bi][O][Bi]=[O],outcome,[1],inactive
same,outcome,[2],inactive
same,outcome,[4],inactive
same,outcome,[3],inactive
CCOC(=O)C1=C(C)NC(C)=C(C(=O)OC)C1c1cccc(Cl)c1Cl (stereo not drawn),outcome,[1],inactive
same,outcome,[2],inactive
same,outcome,[5],inactive
same,outcome,[3],inactive
same,outcome,[6],inactive
same,AC50,[7],14.7 µM (active)
same,outcome,[8],inactive
same,AC50,[9],13.4 µM (active)
CCCCCO,outcome,[1],inactive
same,outcome,[2],inactive
same,outcome,[3],inactive
C#CC(O)CCCCC (stereo not drawn),outcome,[1],inactive
same,outcome,[2],inactive
same,outcome,[4],inactive
same,outcome,[3],inactive
Nc1ncnc2c1ncn2[C@@H]1O[C@H](COP(=O)(O)O)[C@@H](O)[C@H]1O,outcome,[1],inactive
same,outcome,[2],inactive
same,outcome,[5],inactive
same,outcome,[3],inactive
FC1(F)C(F)(F)C(F)(F)C2(F)C(F)(F)C(F)(F)C(F)(F)C(F)(F)C2(F)C1(F)F (stereo not drawn),outcome,[1],inactive
same,outcome,[2],inactive
same,outcome,[5],inactive
same,outcome,[3],inactive
O=C[C@H](O)[C@@H](O)[C@H](O[C@H]1O[C@H](CO)[C@@H](O[C@H]2O[C@H](CO)[C@@H](O)[C@H](O)[C@H]2O)[C@H](O)[C@H]1O)[C@H](O)CO,outcome,[1],inactive
same,outcome,[10],inactive
same,outcome,[5],inactive
C[Se]CC[C@H](N)C(=O)O,outcome,[1],inactive
same,outcome,[10],inactive
same,outcome,[5],inactive
same,outcome,[4],inactive
same,outcome,[3],inactive

# Source: PubChem BioAssay (EPA / NIEHS)
